Here are results for 16 compounds from PubChem BioAssay (NCATS).

SMILES strings stand for the structures. Inconclusive results are not listed. Unmarked numbers belong to inactive results. The source made the active and inactive calls. The call rests on the fitted dose curve; in most records, active means well fitted inhibition curve with a large enough effect; inconclusive means small, poorly fitted or top-dose-only effect; inactive means flat fitted curve, though single readings scatter.

The test system of assay [1] is ICS. Nature of the assay: qHTS profiling for inhibitors of Plasmodium falciparum proliferation (AID 504749). Further: potency means the concentration at half of the fitted maximal effect. The note with it: P. falciparum in erythrocytes, SYBR Green DNA, 72 h; series mostly up to 28.7 µM. Summed up: (§1)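 P. falciparum-infected erythrocytes (0.3% parasitemia, 2.5% hematocrit) incubated with compound 72 h at 37 C, 5% CO2. Parasite DNA detected by SYBR Green after lysis, overnight at room temperature; normalised to 0.29 uM artemisinin and DMSO.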
For orientation: qHTS replaces the single test concentration by a dilution series.

The test system of assay [2] is JCK. The assay is described as above. The note with it: P. falciparum in erythrocytes, SYBR Green DNA, 72 h; series mostly up to 28.7 µM. Summed up: as §1
In assay [3] the test system is N140. Described as above. The note with it: P. falciparum in erythrocytes, SYBR Green DNA, 72 h; series mostly up to 28.7 µM. An outline of the steps: as §1
For assay [4], the system named is P93_24. The assay is described as above. As to conditions: P. falciparum in erythrocytes, SYBR Green DNA, 72 h; series mostly up to 28.7 µM. An outline of the steps: as §1
Assay [5] deals with PAD. The assay is described as above. As to conditions: P. falciparum in erythrocytes, SYBR Green DNA, 72 h; series mostly up to 28.7 µM. Summed up:
as §1

Assay [6] deals with PC15. The description is as above. The note with it: P. falciparum in erythrocytes, SYBR Green DNA, 72 h; series mostly up to 28.7 µM. Summed up:
as §1

Assay [7] has as its system PC26. The assay is described as above. As to conditions: P. falciparum in erythrocytes, SYBR Green DNA, 72 h; series mostly up to 28.7 µM. Summed up:
as §1

The subject of assay [8] is PC49. The description is as above. The note with it: P. falciparum in erythrocytes, SYBR Green DNA, 72 h; series mostly up to 28.7 µM. Summed up: as §1
The test system of assay [9] is SC27B. The assay is described as above. As to conditions: P. falciparum in erythrocytes, SYBR Green DNA, 72 h; series mostly up to 28.7 µM. An outline of the steps: as §1
The subject of assay [10] is TAB109. The description is as above. As to conditions: P. falciparum in erythrocytes, SYBR Green DNA, 72 h; series mostly up to 28.7 µM. Summed up:
as §1

Assay [11] relates to TAB113. The assay is described as above. As to conditions: P. falciparum in erythrocytes, SYBR Green DNA, 72 h; series mostly up to 28.7 µM. Summed up: as §1
Assay [12] concerns TAB165. Described as above. As to conditions: P. falciparum in erythrocytes, SYBR Green DNA, 72 h; series mostly up to 28.7 µM. Summed up:
as §1

Assay [13] deals with W2. Described as above. As to conditions: P. falciparum in erythrocytes, SYBR Green DNA, 72 h; series mostly up to 28.7 µM. An outline of the steps: as §1
The subject of assay [14] is KB-3-1. Nature of the assay: Cytotoxic Profiling of Annotated Libraries Using Quantitative High-Throughput Screening (AID 1296008). Further: on the % scale 0 is the no-effect control and ±100 the full control effect. The note with it: Five cell lines viability, CellTiter-Glo ATP luminescence, 48-72 h; max response: hits give low values. An outline of the steps:
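Cells exposed to compounds for 48 or 72 hr at 37 degrees Celsius. Viability read as ATP-coupled luminescence with CellTiter-Glo after 10 min at room temperature.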
On the technique in general: ATP-based viability assays read luminescence as a measure of living cells.

The subject of assay [15] is P94_40. Nature of the assay: qHTS profiling for inhibitors of Plasmodium falciparum proliferation (AID 504749). Further: potency means the concentration at half of the fitted maximal effect. The note with it: P. falciparum in erythrocytes, SYBR Green DNA, 72 h; series mostly up to 28.7 µM. An outline of the steps: as §1
Further: nearly all actives have a fitted effect of over 60% in size.

Consider `C[C@H](CCCC(C)(C)O)[C@H]1CC[C@H]2[C@@H]3CC=C4C[C@@H](O)CC[C@]4(C)[C@H]3CC[C@]12C`, for which, in assay [1], the Potency was 12.6 µM (active). The Potency result in [2], in assay [3], in [4], in assay [5], in [6] and in assay [7] was “inactive” each time. Further, the Potency entry in [8], in assay [9], in [10], in assay [11], in assay [12] and in [13] was “inactive” throughout. For the same compound, in assay [14], the max response is 2.18%.

For the compound `Cc1cc2nc3c(=O)[nH]c(=O)nc-3n(C[C@H](O)[C@H](O)[C@H](O)COP(=O)(O)OP(=O)(O)OC[C@H]3O[C@@H](n4cnc5c(N)ncnc54)[C@H](O)[C@@H]3O)c2cc1C`, the Potency entry in assay [1], in assay [2], in assay [3], in assay [4], in [15] and in [5] was “inactive” throughout. The Potency result in assay [6], in [8], in assay [9], in assay [10], in assay [11] and in [12] was “inactive” each time. The Potency result in assay [13] is “inactive”. The max response in [14] is -11%.

Consider `O=C(OC1C[C@@H]2CC3C[C@H](C1)N2CC3=O)c1c[nH]c2ccccc12` (stereo partly drawn), for which the Potency in assay [1] is 10 µM (active). Also, the Potency entry in assay [2], in [3], in assay [4], in [15], in assay [9] and in [11] was “inactive” each time. Also, the max response in [14] is -14.8%.

For `C[C@H](N)C(=O)N[C@@H](C)P(=O)(O)O`, the Potency result in [1], in assay [2], in assay [3], in assay [4], in assay [15] and in [5] was “inactive” throughout. Further, the Potency entry in [6], in assay [7], in assay [8], in assay [9], in assay [11] and in assay [12] was “inactive” each time. Further, the Potency entry in [13] is “inactive”. The max response in [14] was -6.78%.

On to `CC(C)Cc1ccc([C@@H](C)C(=O)NS(C)(=O)=O)cc1`, for which the Potency entry in assay [1], in [2], in assay [3], in assay [4], in assay [15] and in [5] was “inactive” in each case. Moreover, the Potency result in [6], in assay [7], in [8], in assay [9], in assay [11] and in [12] was “inactive” in each case. Besides, in assay [13], the Potency result was “inactive”. In addition, the max response in assay [14] was 3.61%.

In the case of `CCOC(=O)c1cc(-c2ccccc2)nc2ccc(C)cc12`, the Potency entry in [1], in assay [2], in assay [3], in assay [4], in [15] and in assay [5] was “inactive” each time. The Potency result in [6], in assay [7], in [8], in assay [9], in [12] and in assay [13] was “inactive” each time. Besides, in assay [14], the max response is 3.5%.

As to `CN(C)CCOc1ccc(/C(=C(/CCCl)c2ccccc2)c2ccccc2)cc1`, the Potency entry in [1], in assay [2], in assay [3], in assay [4], in assay [15] and in assay [5] was “inactive” each time. The Potency result in assay [7], in assay [8], in [9], in [10], in assay [11] and in assay [12] was “inactive” in each case. The Potency entry in [13] was “inactive”. Besides, the max response in assay [14] was -3.21%.

On to `c1ccc2c(c1)Sc1ccccc1N2CCN1CCCC1`, for which the Potency in assay [1] is 3.98 µM (active); in assay [3], 7.94 µM (active); in assay [4], 7.08 µM (active); in assay [15] it was 7.94 µM (active); in assay [5], 7.94 µM (active); in assay [6] it was 11.2 µM (active). The Potency in assay [7] is 12 µM (active); in assay [9] it was 8.91 µM (active); in assay [10] it was 8.91 µM (active); in assay [11], 5.01 µM (active); in assay [12], 7.08 µM (active); in assay [13], 1.69 µM (active). The Potency entry in assay [2] is “inactive”. Further, the max response in assay [14] is -12.7%.

For the compound `CC1CC(O)CC(C)(C)C1` (stereo not drawn), the Potency result in assay [1], in assay [2], in [3], in assay [4], in assay [15] and in assay [5] was “inactive” throughout. The Potency entry in assay [6], in assay [8], in [9], in assay [10], in assay [11] and in [12] was “inactive” each time. The Potency result in assay [13] is “inactive”. Moreover, the max response in [14] is 4.01%.

Take `CCOC(=O)[C@@H](N)CS`: the Potency entry in assay [1], in [2], in [3], in assay [4], in [15] and in [5] was “inactive” in each case. Also, the Potency result in assay [6], in assay [7], in assay [9], in assay [10], in assay [11] and in assay [12] was “inactive” in each case. Moreover, the Potency result in assay [13] is “inactive”. Moreover, the max response in assay [14] was -7.89%.

Take `O=C(Nc1ccc(O)cc1)c1ccccc1O`: the Potency entry in assay [1], in assay [2], in assay [3], in [4], in [15] and in [5] was “inactive” in each case. Also, the Potency result in assay [6], in assay [7], in [8], in assay [9], in assay [10] and in assay [13] was “inactive” each time. For the same compound, the max response in assay [14] was 4.06%.

Regarding `COc1ccc(/C=N/NC(=O)c2ccncc2)c(C(=O)O)c1OC`, the Potency result in assay [1], in assay [2], in assay [3], in [4], in assay [15] and in assay [5] was “inactive” in each case. The Potency result in assay [6], in assay [7], in [8], in [9], in assay [11] and in assay [12] was “inactive” in each case. For the same compound, in [13], the Potency entry is “inactive”. The max response in [14] was -1.02%.

On to `CNC(=O)c1c(I)c(C(=O)NCC(=O)Nc2c(I)c(C(=O)O)c(I)c(C(=O)NCCO)c2I)c(I)c(N(C)C(C)=O)c1I`, for which the Potency result in assay [1], in assay [2], in assay [3], in [4], in assay [15] and in [5] was “inactive” throughout. Also, the Potency result in assay [6], in [7], in assay [8], in assay [9], in [11] and in assay [12] was “inactive” each time. In addition, the Potency result in assay [13] was “inactive”. Also, the max response in assay [14] was 10%.

Regarding `O=P(O)(O)CP(=O)(O)O`, the Potency entry in assay [1], in [2], in assay [3], in [4], in assay [5] and in [6] was “inactive” each time. Further, the Potency entry in assay [7], in assay [8], in [9], in assay [10], in assay [11] and in [12] was “inactive” throughout. The Potency result in assay [13] is “inactive”. For the same compound, the max response in assay [14] was -3.6%.

As for `Cc1c(C)c2c(c(C)c1OC(=O)CCC(=O)O)CC[C@@](C)(CCC[C@H](C)CCC[C@H](C)CCCC(C)C)O2`, in assay [1], the Potency was 11.2 µM (active). Moreover, the Potency entry in [2], in assay [3], in assay [4], in [15], in assay [5] and in assay [7] was “inactive” throughout. Besides, the Potency entry in assay [8], in assay [9], in [10], in assay [11] and in [12] was “inactive” in each case. In addition, in assay [14], the max response is 3.34%.

Consider `CCC(=O)c1ccc2c(c1)N(CCCN1CCN(CCO)CC1)c1ccccc1S2`, for which the Potency in assay [1] is 5.01 µM (active); in assay [3], 8.91 µM (active); in assay [4] it was 8.91 µM (active); in assay [15], 10 µM (active); in assay [5] it was 8.91 µM (active); in assay [6], 7.08 µM (active). Also, the Potency was 7.57 µM (active) in [7], 10 µM (active) in [8], 10 µM (active) in assay [12] and 5.36 µM (active) in assay [13]. Also, in assay [2], the Potency result is “inactive”. Further, the max response in assay [14] is -13.4%.
